# Results filed as inconclusive are left out. A call without a number means that no potency is given here. Active and inactive are the calls of the source. The call rests on the fitted dose curve; in most records, active means well fitted curve in the direction sought with a large enough effect; inconclusive means small, poorly fitted or top-dose-only effect, or another doubt; inactive means no such curve, though single readings can be large; an effect the other way counts as inactive or inconclusive.
# Assay: qHTS to identify inhibitors of the type 1 interferon - major histocompatibility complex class I in skeletal muscle: primary screen against the NCATS Pharmaceutical Collection (AID 1347407);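 further: luminescence of HiBiT knocked into endogenous HLA-B as interferon-induced MHC class I level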; further: potency means the concentration at half of the fitted maximal effect
# Details: human skeletal muscle cells, IFN-b-induced MHC-I HiBiT luminescence, 24 h; series mostly up to 45.9 µM
# Summary of the method: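 Cells were seeded with 4 ng/ml IFN-beta, incubated 1 h, then dosed with compounds over eight 1:5 steps up to 46 uM final. After 24 h at 37 C, HiBiT lytic reagent was added and luminescence read after 10 min lysis in the dark.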
row,SMILES,Potency
1,CNCCCC12CCC(c3ccccc31)c1ccccc12,inactive
2,COc1ccccc1OCCNCC(O)COc1cccc2[nH]c3ccccc3c12 (configuration not stated),inactive
3,Cc1ccc(C(=O)Nc2ccc(S(=O)(=O)O)c3cc(S(=O)(=O)O)cc(S(=O)(=O)O)c23)cc1NC(=O)c1cccc(NC(=O)Nc2cccc(C(=O)Nc3cc(C(=O)Nc4ccc(S(=O)(=O)O)c5cc(S(=O)(=O)O)cc(S(=O)(=O)O)c45)ccc3C)c2)c1,inactive
4,CN1CCC(=C2c3ccccc3CC(=O)c3sccc32)CC1,inactive
5,NS(=O)(=O)c1cc2c(cc1Cl)NCNS2(=O)=O,inactive
6,CC(C)NCC(O)c1ccc(O)c(O)c1 (configuration not stated),inactive
7,O=C1c2c(O)ccc(O)c2C(=O)c2c(NCCNCCO)ccc(NCCNCCO)c21,11.8 µM (active)
8,CCOC(=O)Nc1ccc(NCc2ccc(F)cc2)nc1N,inactive
9,COc1ccc(C2CNC(=O)C2)cc1OC1CCCC1 (configuration not stated),inactive
10,CC(C(=O)O)c1cccc(C(=O)c2ccccc2)c1 (configuration not stated),inactive
11,CC[C@@]1(O)C(=O)OCc2c1cc1n(c2=O)Cc2cc3c(CN(C)C)c(O)ccc3nc2-1,10.5 µM (active)
12,Nc1ccn([C@H]2CC[C@@H](CO)O2)c(=O)n1,inactive
13,CCOC(=O)c1ncn2c1CN(C)C(=O)c1cc(F)ccc1-2,inactive
14,Cc1cn([C@H]2C=C[C@@H](CO)O2)c(=O)[nH]c1=O,inactive
15,COc1nc(C)nc(Cl)c1NC1=NCCN1,inactive
16,CN(Cc1cnc2nc(N)nc(N)c2n1)c1ccc(C(=O)N[C@@H](CCC(=O)O)C(=O)O)cc1,inactive
17,CC(C)NCC(O)COc1ccc(CCOCC2CC2)cc1 (configuration not stated),inactive

row,SMILES,Potency
1,CN(C)CCOC(c1ccccc1)c1ccccc1,inactive
2,CCOC(=O)C(C)(C)Oc1ccc(Cl)cc1,inactive
3,CN1CCC(=C2c3ccccc3C=Cc3ccccc32)CC1,inactive
4,CCC1(C)CC(=O)NC1=O (configuration not stated),inactive
5,CN1CCN2c3ccccc3Cc3ccccc3C2C1 (configuration not stated),inactive
6,NC(=O)OCC(COC(N)=O)c1ccccc1,inactive
7,O=c1[nH]cc(F)c(=O)[nH]1,inactive
8,CC(CCc1ccc(O)cc1)NCCc1ccc(O)c(O)c1 (configuration not stated),inactive
9,CN(C)CCC=C1c2ccccc2C=Cc2ccccc21,inactive
10,CN1CCN(C2=Nc3cc(Cl)ccc3Nc3ccccc32)CC1,inactive
11,Cn1cnc2c1c(=O)[nH]c(=O)n2C,inactive
12,Nc1c2c(nc3ccccc13)CCCC2,inactive
13,Nc1nc2c(ncn2COC(CO)CO)c(=O)[nH]1,inactive
14,CN1C(C(=O)Nc2ccccn2)=C(O)c2ccccc2S1(=O)=O,inactive
15,O=C(c1ccc(OCCN2CCCCC2)cc1)c1c(-c2ccc(O)cc2)sc2cc(O)ccc12,inactive
16,C[C@](N)(Cc1ccc(O)c(O)c1)C(=O)O,inactive
17,CCc1cccc2c3c([nH]c12)C(CC)(CC(=O)O)OCC3 (configuration not stated),inactive

# Assay: qHTS for inhibitors of adenylyl cyclases using a fission yeast platform: a pilot screen against the NCATS LOPAC library (AID 1347410)
# Details: S. pombe CHP2027, fbp1-GFP fluorescence, 18 h, yeast expressing mammalian AC9 and human GNAS; series mostly up to 57.5 µM
# Summary of the method: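 Growth medium went into the plates first, then compounds were pinned (final up to 57 µM), then CHP2027 yeast were added. Plates were incubated overnight (18 h) at 30C in the dark, and GFP was measured by laser scanning cytometry.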
row,SMILES,outcome
1,COc1ccccc1OCCNCC(O)COc1cccc2[nH]c3ccccc3c12 (configuration not stated),inactive
2,CC[C@@]1(O)C(=O)OCc2c1cc1n(c2=O)Cc2cc3c(CN(C)C)c(O)ccc3nc2-1,inactive
3,Cc1cn([C@H]2C=C[C@@H](CO)O2)c(=O)[nH]c1=O,inactive
4,CN1CCN2c3ccccc3Cc3ccccc3C2C1 (configuration not stated),inactive
5,CC(CCc1ccc(O)cc1)NCCc1ccc(O)c(O)c1 (configuration not stated),inactive
6,CCc1cccc2c3c([nH]c12)C(CC)(CC(=O)O)OCC3 (configuration not stated),inactive

# Assay: qHTS to identify inhibitors of the type 1 interferon - major histocompatibility complex class I in skeletal muscle: primary screen against the NCATS Mechanism Interrogation Plate v5.0 (MIPE) Libary (AID 1347411); further: nearly all actives have a fitted effect of over 65% in size; further: potency means the concentration at half of the fitted maximal effect
# Details: iHSKM cells + IFN-b, HiBiT-tagged MHC-I luminescence, 24 h; series mostly up to 45.8 µM
# Summary of the method: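 Immortalized human myoblasts (C25cl48) with HiBit knocked into endogenous HLA-B*08:01 were stimulated with 4 ng/ml IFN-beta and given compounds in 11-point 1:3 titration from 46 uM. After 24 h at 37 C, lytic HiBiT luminescence was read.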
row,SMILES,Potency
1,CNCCCC12CCC(c3ccccc31)c1ccccc12,inactive
2,Cc1ccc(C(=O)Nc2ccc(S(=O)(=O)O)c3cc(S(=O)(=O)O)cc(S(=O)(=O)O)c23)cc1NC(=O)c1cccc(NC(=O)Nc2cccc(C(=O)Nc3cc(C(=O)Nc4ccc(S(=O)(=O)O)c5cc(S(=O)(=O)O)cc(S(=O)(=O)O)c45)ccc3C)c2)c1,inactive
3,CN1CCC(=C2c3ccccc3CC(=O)c3sccc32)CC1,inactive
4,NS(=O)(=O)c1cc2c(cc1Cl)NCNS2(=O)=O,inactive
5,CC(C)NCC(O)c1ccc(O)c(O)c1 (configuration not stated),inactive
6,O=C1c2c(O)ccc(O)c2C(=O)c2c(NCCNCCO)ccc(NCCNCCO)c21,0.93 µM (active)
7,CCOC(=O)Nc1ccc(NCc2ccc(F)cc2)nc1N,inactive
8,COc1ccc(C2CNC(=O)C2)cc1OC1CCCC1 (configuration not stated),inactive
9,CC(C(=O)O)c1cccc(C(=O)c2ccccc2)c1 (configuration not stated),inactive
10,CCOC(=O)c1ncn2c1CN(C)C(=O)c1cc(F)ccc1-2,inactive
11,COc1nc(C)nc(Cl)c1NC1=NCCN1,inactive
12,CN(Cc1cnc2nc(N)nc(N)c2n1)c1ccc(C(=O)N[C@@H](CCC(=O)O)C(=O)O)cc1,inactive
13,CC(C)NCC(O)COc1ccc(CCOCC2CC2)cc1 (configuration not stated),inactive
14,CN(C)CCOC(c1ccccc1)c1ccccc1,inactive
15,CCOC(=O)C(C)(C)Oc1ccc(Cl)cc1,inactive
16,CN1CCC(=C2c3ccccc3C=Cc3ccccc32)CC1,inactive
17,CCC1(C)CC(=O)NC1=O (configuration not stated),inactive
18,NC(=O)OCC(COC(N)=O)c1ccccc1,inactive
19,O=c1[nH]cc(F)c(=O)[nH]1,inactive
20,CN(C)CCC=C1c2ccccc2C=Cc2ccccc21,inactive
21,CN1CCN(C2=Nc3cc(Cl)ccc3Nc3ccccc32)CC1,inactive
22,Cn1cnc2c1c(=O)[nH]c(=O)n2C,inactive
23,Nc1c2c(nc3ccccc13)CCCC2,inactive
24,Nc1nc2c(ncn2COC(CO)CO)c(=O)[nH]1,inactive
25,CN1C(C(=O)Nc2ccccn2)=C(O)c2ccccc2S1(=O)=O,inactive
26,O=C(c1ccc(OCCN2CCCCC2)cc1)c1c(-c2ccc(O)cc2)sc2cc(O)ccc12,inactive
27,C[C@](N)(Cc1ccc(O)c(O)c1)C(=O)O,inactive
